Among all 2,400 compounds or so, about 95 (4%) were called active.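 Rule for the calls: active = mean of duplicate membrane potential ratios lying over 3 SD above or below the buffer control mean, so actives fall on both sides; inactive = the rest.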 The list is a sample of the results.
experiment: membrane potential effects in parental HEK293, counter-screen for CHT inhibitor project, cell-based, membrane potential dye (AID 493222); settings: choline response, at 10 µM; active = decrease or increase beyond buffer ±3SD;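 note: parental cells lack the transporter so any hit is non-specific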;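 for membrane potential ratio readout (active if shifted either direction beyond buffer ±3SD; no single direction): ratio is peak minus trough fluorescence over baseline after EC90 choline challenge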

Compound | membrane potential ratio readout (active if shifted either direction beyond buffer ±3SD; no single direction)
CCNC(=O)CC1C(=O)N(c2ccc(F)cc2)C(=O)N1CCc1sccc1C (configuration not stated) | inactive
CC(=O)N1CCN(S(=O)(=O)c2cccc(C(=O)NC3CCC(C)CC3)c2)CC1 (configuration not stated) | inactive
CCOC(=O)N1CCN(C(=O)c2ccc(CN(c3ccc(C)c(C)c3)S(C)(=O)=O)cc2)CC1 | inactive
O=S(=O)(Cc1cc(Cl)nc(-c2cccnc2)n1)c1ccccc1 | inactive
Cc1cc(NS(=O)(=O)c2ccc(NC(=O)C(C)Oc3cccc(C)c3C)cc2)nc(C)n1 (configuration not stated) | inactive
O=C(Cn1nc(C(F)(F)F)c2c1CCC2)NCc1ccc(F)cc1 | inactive
COc1cccc(-c2nn(-c3ccccc3)cc2/C=C(\C#N)C(=O)NCCCn2ccnc2)c1 | inactive
CCC(=O)Nc1nnc(S(=O)(=O)N(CC(C)C)c2ccccc2)s1 | inactive
Cc1[nH]c2ccccc2c1C(=O)CN1CCCC(C)C1 (configuration not stated) | inactive
CC(Oc1ccc2ccccc2c1)C(=O)NNC(=S)NC(=O)c1ccco1 (configuration not stated) | inactive
COc1ccc(/C=C2/SC(=O)N(CCCCCC(=O)Nc3ccccc3C(=O)O)C2=S)cc1 | inactive
O=C(Nc1ccc(F)c(Cl)c1)C1CCN(S(=O)(=O)c2cccnc2)CC1 | inactive
CCN(CC)Cc1c(C(=O)N/N=C/c2cccc(OCc3ccc(F)cc3)c2)nnn1-c1nonc1N | inactive
COc1ccc(C(=O)NNC(=S)NC(=O)c2ccccc2)cc1 | inactive
N#Cc1ccc(C(=O)Nc2cccc3cccnc23)c(F)c1 | inactive
CC1CCCC(NC(=O)c2cccc(N3CCCC3=O)c2)C1C (configuration not stated) | inactive
CC1(C)SC2C(NC(=O)COc3ccccc3)C(=O)N2C1C(=O)O (configuration not stated) | inactive
C/C(=N\Nc1nc2ccccc2[nH]1)c1cccs1 | inactive
O=C(Cn1ncc2c3ccccc3n(Cc3ccccc3)c2c1=O)NCCCN1CCOCC1 | inactive

Compound | membrane potential ratio readout (active if shifted either direction beyond buffer ±3SD; no single direction)
Cc1ccc(NNC(=O)c2cccs2)cc1Cl | inactive
CC(C)CCn1c(CN(C)Cc2ccccc2)nc2c1c(=O)n(C)c(=O)n2C | inactive
CCc1ccccc1N1CN(Cc2ccco2)CNC1=S | inactive
CC1CCN(CCCNC(=O)CN2C(=O)CSc3ccc(S(=O)(=O)N4CCCCC4)cc32)CC1 | inactive
COc1ccc(S(=O)(=O)N2CCN(C(=O)NC3CCCCC3)CC2)cc1 | inactive
COc1cc2ccccc2cc1C(=O)Nc1ccc(S(=O)(=O)Nc2cc(C)on2)cc1 | inactive
O=C1/C(=C/c2ccc(F)cc2)SC(=S)N1NS(=O)(=O)c1ccccc1 | inactive
CCc1nc(C)cn1S(=O)(=O)c1cc([N+](=O)[O-])ccc1Cl | 2.6 (active)
CCCn1c2ccccc2c2cnn(CC(=O)NCCCN3CCCCC3CC)c(=O)c21 (configuration not stated) | inactive
Cc1ccc2nc(Nc3ccccc3)cc(C)c2c1 | inactive
C/C(=N/NC(=O)c1cc(Cl)ccc1O)C12CC3CC(CC(C3)C1)C2 | inactive
O=c1c2ccccc2nnn1CSc1nc2sc3c(c2c(=O)n1CC1CCCO1)CCC3 (configuration not stated) | inactive
CCN(CC(=O)NCc1ccc(Cl)cc1)C(=O)CSc1ccccc1 | inactive
CN(Cc1ccccc1)CC(O)COc1ccc(CNCc2cc3ccccc3s2)cc1 (configuration not stated) | inactive
CCc1ccc2c(c1)C1(NN=C(c3ccccc3)S1)C(=O)N2 (configuration not stated) | inactive
O=C(O/N=C(/c1ccccc1)c1ccncc1)c1ccccc1[N+](=O)[O-] | inactive
COc1ccc2c(c1)OC(O)(C(F)(F)C(F)F)CC2=O (configuration not stated) | inactive
Cc1ccc2c(C)c(C(=O)N3CCC(N4CCC(C(=O)NC5CC5)CC4)CC3)oc2c1 | inactive
COCCNc1nc(-n2nc(C)cc2C)nc2sc3c(c12)CCCC3 | inactive

Compound | membrane potential ratio readout (active if shifted either direction beyond buffer ±3SD; no single direction)
CC(C(=O)NC1CCS(=O)(=O)C1)N1C(=O)/C(=C/c2ccc(Cl)cc2)SC1=S (configuration not stated) | inactive
Cc1cccnc1NC(=O)c1cccc(S(=O)(=O)N2CCN(c3ccc(F)cc3)CC2)c1 | inactive
CC(C)n1c(=S)[nH]c2cc(C(F)(F)F)ccc21 | inactive
O=C(NCCc1ccc2c(c1)OCCO2)c1cc2ccccc2o1 | inactive
CC1CN(S(=O)(=O)c2ccc(C(=O)NN3CCN(C)CC3)cc2)CC(C)O1 (configuration not stated) | inactive
CC(C)(C)NC(=O)NC(=O)CN1CCC(Cc2ccccc2)CC1 | inactive
Cc1ccc(C(=O)N/C(=C/C=C/c2ccccc2)C(=O)NCc2ccco2)cc1 | inactive
CNCC(O)c1ccc(O)c(O)c1 (configuration not stated) | inactive
CCCCCn1c(=O)[nH]c2cc(C(=O)NCCCN3CCCCC3C)ccc2c1=O (configuration not stated) | inactive
COc1ccc(N2C(=O)CNC2=S)cc1 | inactive
Oc1c(Cl)cc(Cl)c(Cl)c1Cc1c(O)c(Cl)cc(Cl)c1Cl | inactive
CC(C)(C)C(=O)/C(C#N)=C/c1ccc(O)cc1 | inactive
COc1nc(OC)nc(N(C)CCO)n1 | inactive
CN(CCC#N)c1ncnc2scc(-c3ccccc3)c12 | inactive
C/C(=N\N=C(N)N)c1ccc(Cl)cc1 | inactive
O=C(O)c1ccc(/C=C2\SC(=S)N(NC(=O)c3ccc(Br)cc3)C2=O)cc1 | inactive
CCOC(=O)N1CCN(C(=O)C2CCN(c3ncnc4c3sc3cccc(F)c34)CC2)CC1 | inactive
CCOCCCN(C)C1CCN(C(=O)c2oc3ccccc3c2NC(=O)COc2cccc(C)c2)CC1 | 3.33 (active)
O=S(=O)(Nc1ccc(Cl)cn1)c1cnc(Cl)c(Br)c1 | inactive
